Data on eight molecules can be found in ChEMBL document CHEMBL3988442, “University of Dundee, Small-Polar-MMV Screening Library” (2021).

What all share (design): scale not given: direction of the effect not stated beside the values
Experiment [1] addresses Protein translocase subunit SecA (Escherichia coli (strain K12)) (UniProt P10408). The experiment in a line: Assay to Identify E. coli SecA ATPase Inhibitors. Type of experiment: functional. The settings on record: 30 µM.
In experiment [2] the target is T1, Ubiquitin-activating enzyme e1, putative (Leishmania donovani (strain BPK282A1)) (UniProt E9BSI1).
T1 sequence (whole entry): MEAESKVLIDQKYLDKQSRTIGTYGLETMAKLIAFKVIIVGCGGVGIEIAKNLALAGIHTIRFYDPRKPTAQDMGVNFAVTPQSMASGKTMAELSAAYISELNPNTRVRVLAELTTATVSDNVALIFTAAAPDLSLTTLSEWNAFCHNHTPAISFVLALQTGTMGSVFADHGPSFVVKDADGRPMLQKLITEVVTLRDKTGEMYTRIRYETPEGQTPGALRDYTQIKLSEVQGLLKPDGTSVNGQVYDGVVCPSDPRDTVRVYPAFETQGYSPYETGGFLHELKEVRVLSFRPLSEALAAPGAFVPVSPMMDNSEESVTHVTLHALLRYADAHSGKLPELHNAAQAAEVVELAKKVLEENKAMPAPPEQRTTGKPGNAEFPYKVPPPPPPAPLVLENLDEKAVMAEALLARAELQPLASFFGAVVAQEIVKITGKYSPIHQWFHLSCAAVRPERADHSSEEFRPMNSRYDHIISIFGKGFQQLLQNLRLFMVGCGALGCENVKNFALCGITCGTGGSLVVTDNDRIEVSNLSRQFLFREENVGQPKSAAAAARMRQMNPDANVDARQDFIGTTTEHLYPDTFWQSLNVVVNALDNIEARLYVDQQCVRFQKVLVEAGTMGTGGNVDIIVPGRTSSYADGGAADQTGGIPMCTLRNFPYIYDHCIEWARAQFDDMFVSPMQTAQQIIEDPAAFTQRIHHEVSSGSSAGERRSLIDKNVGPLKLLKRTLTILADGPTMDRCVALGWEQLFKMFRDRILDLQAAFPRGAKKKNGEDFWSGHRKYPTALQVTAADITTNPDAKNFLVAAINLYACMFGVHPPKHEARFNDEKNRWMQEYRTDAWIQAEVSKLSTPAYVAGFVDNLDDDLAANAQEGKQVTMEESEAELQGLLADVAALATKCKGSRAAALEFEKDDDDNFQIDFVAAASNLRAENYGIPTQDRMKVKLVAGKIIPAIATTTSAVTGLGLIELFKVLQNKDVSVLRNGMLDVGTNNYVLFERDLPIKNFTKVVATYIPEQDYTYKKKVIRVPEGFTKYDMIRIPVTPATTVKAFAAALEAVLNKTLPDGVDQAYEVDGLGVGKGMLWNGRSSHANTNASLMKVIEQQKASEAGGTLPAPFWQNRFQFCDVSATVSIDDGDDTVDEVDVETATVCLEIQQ
The experiment in a line: Leishmania donovani Ubiquitin Activating Enzyme (LdE1). The format is functional. To be noted: 30 µM.

The target in experiment [3] is AMP-activated protein kinase, AMPK (Homo sapiens) (UniProt P54646+O43741+P54619+Q9UGJ0+Q9Y478+Q13131+Q9UGI9). Kind of experiment: AMP-dependent Kinase enzyme assay. An in vitro enzyme assay that detects ADP turnover that is directly proportional to AMPK activity. This uses naive AMPK that is activated during the assay with MK-8722. Type of experiment: functional. To be noted: 30 µM.

Experiment [4] concerns the target Sialic acid-binding Ig-like lectin 9 (Homo sapiens) (UniProt Q9Y336). Kind of experiment: Hs-Siglec9 ALPHAscreen SOP 20170721. To be noted: 10 µM. (Bead proximity is the source of the signal in Alpha formats.)
The next experiment relates to Trypanosoma cruzi. Kind of experiment: Trypanosoma cruzi phosphomannomutase and mannose-1-phosphate guanylyltransferase assay. The format is functional. The settings on record: 10 µM.
Experiment [5] addresses T2, Arginase-2, mitochondrial (Homo sapiens) (UniProt P78540).
T2 sequence (whole entry): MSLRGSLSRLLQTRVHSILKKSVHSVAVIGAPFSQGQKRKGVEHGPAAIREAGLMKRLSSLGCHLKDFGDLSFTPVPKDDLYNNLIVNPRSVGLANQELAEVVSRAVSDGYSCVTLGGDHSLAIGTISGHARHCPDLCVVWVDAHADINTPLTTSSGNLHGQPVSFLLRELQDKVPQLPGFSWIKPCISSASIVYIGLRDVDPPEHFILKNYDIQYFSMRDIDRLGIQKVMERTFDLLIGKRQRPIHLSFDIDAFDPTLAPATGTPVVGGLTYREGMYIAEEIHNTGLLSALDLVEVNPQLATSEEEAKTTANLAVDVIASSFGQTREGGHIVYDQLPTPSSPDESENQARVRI
Kind of experiment: in vitro enzyme assay to detect the production of urea directly proportional to the activity of Arginase II. Also: in the data most compounds retested in dose-response had high values. The format is functional. The settings on record: 33.3 µM.

Experiment [6] concerns the target T3, Proteasome subunit beta (Trypanosoma cruzi) (UniProt O96673).
T3 sequence (whole entry): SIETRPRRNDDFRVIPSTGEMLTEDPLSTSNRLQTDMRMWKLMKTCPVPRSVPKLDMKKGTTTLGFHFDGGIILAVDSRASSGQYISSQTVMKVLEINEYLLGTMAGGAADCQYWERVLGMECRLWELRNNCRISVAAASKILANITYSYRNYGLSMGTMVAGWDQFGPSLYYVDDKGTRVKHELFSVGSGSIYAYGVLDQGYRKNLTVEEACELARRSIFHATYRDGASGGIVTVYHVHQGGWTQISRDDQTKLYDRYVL
The experiment in a line: Trypanosoma cruzi proteasome chymotrypsin-like activity (TcProtChymo) assay. Also: in the data most compounds retested in dose-response had high values. The format is functional. To be noted: 9.37 µM.

A further experiment is filed under the species Homo sapiens. The experiment in a line: To identify inhibition of the IFN signalling (Jak-Stat) pathway via expression of an eGFP reporter gene under the control of an IFN-stimulated response element (ISRE) containing MxA promoter. To be noted: 30 µM. Type of experiment: functional. A general note: In a reporter assay the amount or activity of a reporter protein is the signal.

The target of experiment [7] is T4, Tyrosyl-tRNA synthetase, putative (Trypanosoma cruzi (strain CL Brener)) (UniProt Q4DSP6).
T4 sequence (whole entry): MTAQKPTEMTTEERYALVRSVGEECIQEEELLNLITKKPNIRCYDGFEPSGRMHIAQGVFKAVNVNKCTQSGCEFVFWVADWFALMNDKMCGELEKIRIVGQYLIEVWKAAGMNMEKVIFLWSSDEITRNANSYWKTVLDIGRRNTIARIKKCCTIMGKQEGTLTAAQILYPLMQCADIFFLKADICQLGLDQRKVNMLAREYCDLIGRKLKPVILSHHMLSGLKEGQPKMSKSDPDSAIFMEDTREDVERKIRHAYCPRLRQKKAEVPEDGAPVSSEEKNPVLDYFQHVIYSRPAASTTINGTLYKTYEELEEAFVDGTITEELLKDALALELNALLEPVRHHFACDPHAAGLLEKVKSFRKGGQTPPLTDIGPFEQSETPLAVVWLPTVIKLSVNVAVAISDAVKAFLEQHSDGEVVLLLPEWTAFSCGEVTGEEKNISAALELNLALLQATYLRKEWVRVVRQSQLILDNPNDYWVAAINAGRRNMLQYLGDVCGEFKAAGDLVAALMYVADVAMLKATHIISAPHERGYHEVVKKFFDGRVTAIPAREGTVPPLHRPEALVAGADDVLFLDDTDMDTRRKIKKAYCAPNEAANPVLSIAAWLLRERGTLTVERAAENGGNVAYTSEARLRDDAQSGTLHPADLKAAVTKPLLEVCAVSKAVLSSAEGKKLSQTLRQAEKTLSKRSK
The experiment in a line: Trypanosoma cruzi tyrosyl tRNA synthetase (TcYRS) _High Tyrosine SOP. Also: in the data most compounds retested in dose-response had high values. Type of experiment: functional. The settings on record: 30 µM.

Experiment [8] concerns the target T4, Tyrosyl-tRNA synthetase, putative (Trypanosoma cruzi (strain CL Brener)). Kind of experiment: Trypanosoma cruzi tyrosyl tRNA synthetase (TcYRS) SOP. The settings on record: 30 µM. The format is functional.
For experiment [9], the target named is Chromo domain-containing protein 1 (Saccharomyces cerevisiae (strain ATCC 204508 / S288c) (Baker's yeast)) (UniProt P32657). The experiment in a line: ScCHD-1 Enzyme Inhibition Assay. Also: in the data most compounds retested in dose-response had high values. The format is functional. To be noted: 30 µM.

SMILES strings stand for the structures. For some of these results: Results with a measured potency or affinity are listed apart.

Sequence of Chromo domain-containing protein 1 (Saccharomyces cerevisiae (strain ATCC 204508 / S288c) (Baker's yeast)) (P32657 whole entry, the tested form may be a part): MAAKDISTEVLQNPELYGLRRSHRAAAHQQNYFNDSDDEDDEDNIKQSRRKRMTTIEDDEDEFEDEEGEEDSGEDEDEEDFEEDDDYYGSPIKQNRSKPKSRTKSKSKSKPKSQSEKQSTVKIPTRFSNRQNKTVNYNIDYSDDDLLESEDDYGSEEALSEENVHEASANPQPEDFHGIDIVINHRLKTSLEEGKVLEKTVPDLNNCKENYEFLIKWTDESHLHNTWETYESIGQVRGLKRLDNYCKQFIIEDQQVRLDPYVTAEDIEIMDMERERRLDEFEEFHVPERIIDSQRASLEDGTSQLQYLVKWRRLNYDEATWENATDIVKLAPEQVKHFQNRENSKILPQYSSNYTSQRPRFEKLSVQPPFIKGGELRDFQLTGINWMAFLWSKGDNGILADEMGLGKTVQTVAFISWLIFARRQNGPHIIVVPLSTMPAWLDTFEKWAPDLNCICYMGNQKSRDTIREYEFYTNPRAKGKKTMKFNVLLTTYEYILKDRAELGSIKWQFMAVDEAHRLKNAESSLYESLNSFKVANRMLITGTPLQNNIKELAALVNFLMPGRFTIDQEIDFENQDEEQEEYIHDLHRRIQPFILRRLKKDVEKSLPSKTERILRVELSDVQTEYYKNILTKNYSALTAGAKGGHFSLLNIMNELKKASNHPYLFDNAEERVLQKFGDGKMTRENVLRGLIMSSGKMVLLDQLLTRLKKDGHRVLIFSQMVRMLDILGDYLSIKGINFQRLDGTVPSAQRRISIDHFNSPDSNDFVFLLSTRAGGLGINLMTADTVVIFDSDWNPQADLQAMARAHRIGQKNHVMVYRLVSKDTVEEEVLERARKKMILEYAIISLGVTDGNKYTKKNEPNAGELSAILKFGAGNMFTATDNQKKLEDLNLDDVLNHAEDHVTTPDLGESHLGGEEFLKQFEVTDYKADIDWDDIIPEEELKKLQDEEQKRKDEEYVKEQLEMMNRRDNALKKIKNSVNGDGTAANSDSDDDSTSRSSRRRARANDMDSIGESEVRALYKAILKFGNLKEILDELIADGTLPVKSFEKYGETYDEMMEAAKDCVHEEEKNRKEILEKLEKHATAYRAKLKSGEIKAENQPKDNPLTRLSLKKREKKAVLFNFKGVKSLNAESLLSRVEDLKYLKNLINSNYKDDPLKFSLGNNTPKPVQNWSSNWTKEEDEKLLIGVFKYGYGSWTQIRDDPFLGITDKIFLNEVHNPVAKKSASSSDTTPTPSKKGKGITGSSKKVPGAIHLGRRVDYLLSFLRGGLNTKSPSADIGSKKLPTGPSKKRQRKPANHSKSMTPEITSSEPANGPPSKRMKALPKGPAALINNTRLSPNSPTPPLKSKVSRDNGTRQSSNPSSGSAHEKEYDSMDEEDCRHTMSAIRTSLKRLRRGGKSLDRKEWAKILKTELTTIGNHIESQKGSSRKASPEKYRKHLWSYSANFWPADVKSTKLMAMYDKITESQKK
Sequence of Sialic acid-binding Ig-like lectin 9 (Homo sapiens) (Q9Y336 whole entry): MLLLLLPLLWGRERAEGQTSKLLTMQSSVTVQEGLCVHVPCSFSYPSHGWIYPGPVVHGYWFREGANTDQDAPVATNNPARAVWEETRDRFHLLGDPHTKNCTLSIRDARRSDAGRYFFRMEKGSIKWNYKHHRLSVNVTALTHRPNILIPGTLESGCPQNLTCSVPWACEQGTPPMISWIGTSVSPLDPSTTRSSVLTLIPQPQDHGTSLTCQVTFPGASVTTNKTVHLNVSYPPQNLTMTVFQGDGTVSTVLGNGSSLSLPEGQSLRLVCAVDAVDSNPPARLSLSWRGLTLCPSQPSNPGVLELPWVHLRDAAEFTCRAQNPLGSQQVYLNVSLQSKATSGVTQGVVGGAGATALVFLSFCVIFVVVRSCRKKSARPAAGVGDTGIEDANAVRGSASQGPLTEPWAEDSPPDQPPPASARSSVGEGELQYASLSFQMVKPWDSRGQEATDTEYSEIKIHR
Sequence of Protein translocase subunit SecA (Escherichia coli (strain K12)) (P10408 whole entry): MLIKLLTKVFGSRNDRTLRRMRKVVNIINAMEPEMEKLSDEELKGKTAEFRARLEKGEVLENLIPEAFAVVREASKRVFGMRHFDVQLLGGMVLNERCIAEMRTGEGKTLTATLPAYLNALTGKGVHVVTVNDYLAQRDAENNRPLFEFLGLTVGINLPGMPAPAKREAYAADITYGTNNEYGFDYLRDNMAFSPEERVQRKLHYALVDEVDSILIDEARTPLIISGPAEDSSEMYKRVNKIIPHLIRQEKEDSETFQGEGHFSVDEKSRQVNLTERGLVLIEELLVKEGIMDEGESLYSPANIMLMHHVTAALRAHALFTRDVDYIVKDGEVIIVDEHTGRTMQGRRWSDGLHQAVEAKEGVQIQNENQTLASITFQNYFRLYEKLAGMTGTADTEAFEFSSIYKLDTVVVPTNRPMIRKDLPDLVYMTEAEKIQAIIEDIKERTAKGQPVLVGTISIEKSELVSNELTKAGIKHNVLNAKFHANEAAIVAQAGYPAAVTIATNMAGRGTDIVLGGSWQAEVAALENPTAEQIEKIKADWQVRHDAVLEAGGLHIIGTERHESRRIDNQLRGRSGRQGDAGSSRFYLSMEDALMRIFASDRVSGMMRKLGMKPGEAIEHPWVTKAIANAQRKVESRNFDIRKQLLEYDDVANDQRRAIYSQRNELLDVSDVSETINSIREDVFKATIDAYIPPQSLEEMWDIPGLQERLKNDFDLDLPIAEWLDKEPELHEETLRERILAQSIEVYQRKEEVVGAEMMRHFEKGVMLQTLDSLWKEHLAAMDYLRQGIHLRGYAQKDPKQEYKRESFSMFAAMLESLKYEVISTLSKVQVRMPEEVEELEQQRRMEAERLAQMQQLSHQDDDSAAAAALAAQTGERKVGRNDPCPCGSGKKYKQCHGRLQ

On to `COc1ccc(CN2C[C@@H]3CCCO[C@@H]3[C@H](NS(C)(=O)=O)C2)cc1`, for which the Percent Effect in experiment [1] was 0.295%; in experiment [2] it was 13.3%; in experiment [3], -2.32%; in experiment [4], 4.91%; in the experiment with Trypanosoma cruzi, 2.9%; in [5], -48.2%. The Percent Effect in experiment [6] was 5.13%; in the experiment filed under Homo sapiens it was -24.2%; in [7] it was 6.25%; in experiment [8], 25%; in experiment [9], -6.84%.

Consider `CCN(Cc1ccco1)C(=O)Nc1cc(C(F)(F)F)c[nH]c1=O`, for which the Percent Effect is -7.27% in experiment [1]; 10.5% in [2]; 0.625% in experiment [3]; -6.37% in [4]; -2.71% in the experiment on Trypanosoma cruzi; 0.719% in [5]. Besides, the Percent Effect is 2.79% in experiment [6]; -6.49% in the experiment filed under Homo sapiens; 4.43% in [7]; 13.6% in experiment [8]; -9.51% in experiment [9].

Consider `Cc1noc(C)c1C(=O)NCC(C)N(C)C` (stereo not drawn), for which the Percent Effect in experiment [1] was 1.71%; in [2], 16.2%; in experiment [3], -3.02%; in experiment [4], -9.99%; in the experiment with Trypanosoma cruzi, -7.71%; in [5], -1.29%. Also, the Percent Effect in experiment [6] was 21.5%; in the experiment listed under Homo sapiens, 11.2%; in experiment [7], 3.96%; in [8], 13.4%; in experiment [9] it was -3.89%.

Take `Cc1nc(CN2CCCC(NCCc3ccccc3Cl)C2)no1` (stereo not drawn): the Percent Effect in experiment [1] is -4.45%; in experiment [2], 7.59%; in experiment [3], 4.77%; in experiment [4], 11.6%; in the experiment on Trypanosoma cruzi it was 2.36%; in [5], -1.14%. Also, the Percent Effect in experiment [6] was -3.19%; in the experiment listed under Homo sapiens, -4.21%; in experiment [7] it was 5.42%; in experiment [8], 8.86%; in [9] it was -0.689%.

For the molecule `O=C(c1ccsc1)N1CC(C(=O)N2CCOCC2)C2(CCOCC2)C1` (stereo not drawn), the Percent Effect in [1] is -0.06%; in experiment [2] it was 2.6%; in experiment [3], 3.52%; in experiment [4], 3.83%; with Trypanosoma cruzi it was -6.21%; in experiment [5], -3.23%. For the same molecule, the Percent Effect is 16.5% in [6]; 7.29% in the experiment filed under Homo sapiens; -29.6% in experiment [7]; -1.28% in experiment [8]; -0.146% in experiment [9].

In the case of `O=C(NCCc1ccccn1)C1=NN(c2ccccc2)C(=O)CN1`, the Percent Effect in [1] was 0.741%; in [2], 15.2%; in [3], 0.826%; in [4], -11.6%; in the experiment with Trypanosoma cruzi, -9.16%; in experiment [5], 6.08%. Further, the Percent Effect is 4.83% in [6]; 11.7% in the experiment filed under Homo sapiens; 2.46% in experiment [7]; 13.9% in [8]; -1.69% in [9].

As for `CNc1cc(C2CCCN2Cc2ccccc2C(=O)O)ccn1` (stereo not drawn), the Percent Effect in experiment [1] was -4.24%; in experiment [2], -6.76%; in [3], 3.65%; in experiment [4], -0.354%; in the experiment with Trypanosoma cruzi it was -1.19%; in [5] it was -0.696%. Moreover, the Percent Effect was 7.33% in experiment [6]; 7.54% in the experiment filed under Homo sapiens; 8.6% in experiment [7]; 11.7% in experiment [8]; -11.7% in experiment [9].

With `CN(c1ccncn1)C1CC2(CCN(C(=O)c3cccs3)C2)C1` (stereo not drawn), the Percent Effect in experiment [1] is -5.11%; in experiment [2] it was 1.35%; in [3], 1.54%; in experiment [4] it was 8.09%; with Trypanosoma cruzi, 2.96%; in [5], -2.09%. The Percent Effect in experiment [6] is 1.09%; in the experiment filed under Homo sapiens, 11.6%; in experiment [7] it was -6.45%; in experiment [8] it was -6.49%; in experiment [9], -17.8%.
